This note sets out measurements from PubChem BioAssay AID743279 (National Center for Advancing Translational Sciences (NCATS), 2014).

SMILES strings stand for the structures. In all, about 360,000 compounds went through this assay and about 17,000 (4.7%) were called active. Another 5% or so got no clear call; they are omitted. The sample as a whole holds a higher share of actives than the screen did. Unmarked numbers belong to inactive results. No stated cut-off is given here; in the data, active means activity change below about -50%; inconclusive means mostly about -30% to -49%; inactive means weaker than that.
On the % scale 0 is the no-effect control and ±100 the full control effect.

This assay can be described thus: qHTS for Inhibitors of Inflammasome Signaling: IL-1-beta AlphaLISA Primary Screen. The note with it: THP-1 LPS/ATP IL-1B secretion, 16 h; at 57.5 µM, stronger effect = lower value. The text has this:
Inflammasomes are a set of intracellular multi-protein complexes that enable autocatalytic activation of inflammatory caspases and drive the innate immune response to counter harmful agents. […] A qHTS assay, based on AlphaLISA technology, was developed to screen the Molecular Libraries Small Molecule Repository (MLSMR) to look for novel inflammasome inhibitors. The assay detects IL-1B using AlphaLISA anti-IL-1B acceptor and donor beads. A decreased emission signal, indicating reduced IL-1B secretion, is the desired outcome for this assay. NIH Chemical Genomics Center [NCGC] NIH Molecular Libraries Probe Centers Network [MLPCN] MLPCN Grant: MH095513 Assay Provider: Shyam Biswal Ph.D., Johns Hopkins University Immunity. 2012 Jul 27;37(1):85-95. PMID: 22819042 [2] Curr Pharm Des. 2012;18(16):2320-8. PMID: 22390695
Three microliters containing 3000 THP-1 cells were dispensed into the wells of solid, white, tissue culture treated Greiner 1,536-well plates. Library compounds and positive control, Glyburide, were pin-transferred (23 nL) by a Kalypsys pin-tool equipped with a 1,536-pin array, resulting in final compound concentration ranges of 2.5 nM to 57.5 uM. After 1 hr of cell culture incubation (37 °C, 5% CO2), 1 microL of 1 microg/mL lipopolysaccharide (250 ng/mL, final) and 5 mM ATP (1.25 mM, final) were added to stimulate the cells. After 16 hr of cell culture incubation with the compounds, 1.5 uL of anti-IL-1B acceptor beads (6 ug/mL, final) and biotinylated antibody (0.6 nM, final) were added to the plate, followed by a 1 hr incubation at ambient temperature. To detect the secreted IL-1B, 1.5 uL of AlphaLISA SA-Donor beads (24 ug/mL, final) were added, followed by 30 min of incubation in the dark at ambient temperature. The AlphaLISA signal was read by a PerkinElmer EnVision plate reader with an ultrasensitive luminescence detector and 1536 Plate HTS AlphaScreen aperture (excitation of 680nm and emission of 615nm).
Take `O=[N+]([O-])c1ccc(CN2CC(N3CCC(c4ccccc4)CC3)CS2(=O)=O)cc1` (stereo not given): the activity change is -10.2%. `OC[C@@H]1CN(Cc2ccc(Cl)cc2)C[C@H](n2cnc3c(NCc4ccncc4)ncnc32)O1`: the activity change was -7%. On to `CN1C(=O)C(CC(=O)Nc2ccccc2)S/C1=N/c1nccs1` (stereo not given), for which the activity change is -2.9%. `CCCS(=O)(=O)N1CCC(CCOc2ccccc2)(C(=O)OCC)CC1`: the activity change is 30.8%. Turning to `CNN/C(N=Cc1ccc([N+](=O)[O-])s1)=N\S(=O)(=O)c1cc(C)c(Cl)cc1SCc1ccccc1`, the activity change is -7.5%.

With `CNC(=O)c1ccc(CN(C)C(=O)c2cc(C3CC3)nc3c2cnn3C(C)C)cc1`, the activity change is -23.4%.

As to `Cc1ccc(O)c(-c2cc(C(=O)Nc3c(C)n(C)n(-c4ccccc4)c3=O)[nH]n2)c1`, the activity change was 0%. Take `C[C@H](NC(=O)[C@@H]1CCCN1C(=O)[C@@H]1CCCN1C(=O)c1ccccc1)c1ccccc1`: the activity change is 9.38%. In the case of `O=C(/C=C/c1c(F)cccc1Cl)Nc1nn[nH]n1`, the activity change is 19.3%. Turning to `NS(=O)(=O)c1ccc(CNC(=O)c2cccc(S(=O)(=O)N3CCc4ccccc43)c2)cc1`, the activity change is -11.1%. Turning to `CCN(CC)P(=O)(Nc1ccc(SC(F)F)cc1)c1ccc(N(C)C)cc1NC(=O)c1ccco1` (stereo not given), the activity change was -50.2% (active). As for `CCCCNS(=O)(=O)CCNCc1ccccc1OC`, the activity change is 3.56%. Consider `COc1cc2c(cc1CNC[C@H]1O[C@@H](n3cnc(C(N)=O)n3)[C@H](O)[C@@H]1O)OCO2`, for which the activity change was 3.97%. On to `Cc1ccc2nc(-c3ccccc3)c(CC3CCCCC3)n2c1`, for which the activity change is -0.767%. On to `COc1ccccc1Oc1ccc(S(=O)(=O)Nc2cccnc2)cc1`, for which the activity change is -2.24%. With `CN(c1ccccc1)S(=O)(=O)c1cccc(NC(=O)Cc2ccc(Cl)cc2)c1`, the activity change is -55.5% (active). `CN1CCN(C(=O)c2ccc(NC(=O)c3ccc(Br)o3)cc2)CC1`: the activity change is 4.78%.

Turning to `Cc1nn(-c2ccc(F)cc2)c(Cl)c1/C=C(/CCC(=O)O)c1nc2ccccc2s1`, the activity change was 19.2%. Turning to `O=[N+]([O-])c1ccc(COc2ccccc2CN2CCOCC2)cc1`, the activity change was -17.6%. The figure for `CC1CCN(C(=O)c2ccccc2NC(=O)Cc2ccccc2)CC1` is 29.6%; for `Cc1nc(N=C(N)N)nc2c(C)cccc12` it is -96% (active). Consider `COC(=O)[C@@]1(Cc2ccc(F)cc2)[C@H]2c3cc(C(=O)N(C)C)n(CCc4c[nH]c5ccc(OC)cc45)c3C[C@H]2CN1C(=O)c1ccccc1`, for which the activity change was -25.7%. On to `NC(=O)C1CCN(C(=O)CC2C(=O)NCCN2Cc2cccc(Oc3ccccc3)c2)CC1` (stereo not given), for which the activity change was -6.56%. The figure for `COc1ccccc1-n1c(C)nc2cc(C(=O)NCc3ccc4c(c3)OCO4)ccc21` is -65.9% (active); for `CCCCOC(=O)NCN1C(=O)C2C3C=CC(C3)C2C1=O` (stereo not given) it is 26.4%; for `COc1ccccc1NC(=O)c1cc(Cl)nc2ccccc12` it is 46.4%. Regarding `O=S(=O)(c1cccc(C(F)(F)F)c1)N1c2ccccc2-n2cccc2C1c1cccnc1` (stereo not given), the activity change is 41.9%. Take `CCn1nc(C)c(CN2CCN(Cc3ccc(OC)c(C)c3C)C(CCO)C2)c1C` (stereo not given): the activity change is 9.61%. Regarding `COc1ccccc1CNC(=O)C1CCN(S(=O)(=O)c2ccc3c(c2)CC(C)N3C(=O)C2CC2)CC1` (stereo not given), the activity change was -26%.

Take `COc1ccc(S(=O)(=O)/N=C2\C=C(NS(=O)(=O)c3ccccc3)C(=O)c3ccccc32)cc1`: the activity change is 36%. The figure for `CCn1cc(C(=O)NCC2CCCO2)c(=O)c2cc(S(=O)(=O)N3CCCCC3)ccc21` (stereo not given) is -22.1%; for `CCOC(=O)c1c(NC(=O)c2ccc(S(=O)(=O)N(C)CC3CCCO3)cc2)sc2c1CC(C)(C)NC2(C)C` (stereo not given) it is -16.8%; for `Cc1ccc(S(=O)(=O)N[C@H]2CCC[C@@H]2O)cc1` it is 6.2%. The value for `CSc1ccccc1NC(=O)CN(C)CC(=O)Nc1cccc(Br)c1` was -74.1% (active); that for `CCCCc1ccc(NC(=O)NCc2cccnc2)cc1` was -8.19%. Take `Cc1ccc(N2CCN(C(=O)c3cccs3)CC2)c(C)c1`: the activity change is -56% (active). The value for `CCC(C(=O)NCc1ccccc1)n1c(Cc2cc(F)cc(F)c2)nc2ccccc21` (stereo not given) was -4.41%. Take `Clc1ccc(-n2nnnc2CN2CCCCC2)cc1Cl`: the activity change was 9.91%. For `CC(=O)Nc1ccc(S(=O)(=O)NC(C)C(=O)OCC(=O)NC2CCCC2)cc1` (stereo not given), the activity change was 0%. Consider `N#C/C(=C(/O)COC(=O)COc1ccc(Cl)cc1)c1nc2ccccc2[nH]1`, for which the activity change is -99.4% (active).

Consider `Cc1nn(CC(=O)Nc2ccc(F)cc2)c(=O)c2ccccc12`, for which the activity change is -1.55%.

Regarding `COc1cccc(-c2ccc(SCC(=O)N3CCN(c4ccccc4)CC3)nn2)c1`, the activity change was -69.3% (active). As for `COc1cc(NC(=O)c2[nH]cnc2C(N)=O)cc(C(=O)Nc2cccc(C(F)(F)F)c2)c1`, the activity change was -16%.

Regarding `CCCCOc1ccc(Cl)cc1CSc1nncn1N`, the activity change is -10.2%. Regarding `CCC(=O)N(Cc1cc2ccccc2[nH]c1=O)c1ccc(OC)cc1`, the activity change was -28.7%. As to `O=C(NC1CCN(Cc2ccccc2)CC1)c1cc(Br)c(Br)[nH]1`, the activity change is -123% (active). Turning to `Cc1ccc(CNC(=O)C2CCN(S(=O)(=O)c3ccc4nc5c(c(C(=O)O)c4c3)CC(C)CC5)CC2)cc1` (stereo not given), the activity change was 1.65%. `COc1cccc(/C=C/c2ccc3ccccc3n2)c1OC(C)=O`: the activity change is -103% (active).

In the case of `COc1ccc(OC)c(C(=O)NC2CCCc3c2cnn3-c2cc(C)cc(C)c2)c1` (stereo not given), the activity change was -20.1%. The figure for `c1ccc(-c2c[nH]c(-c3ccccc3)c2)cc1` is 14%.
